High-throughput results deposited in PubChem by National Center for Advancing Translational Sciences (NCATS).
a7 integrin act: qHTS for Activators of Integrin-Mediated Alleviation for Muscular Dystrophy; 0.064% of 350,000 active; Potency, µM (series often up to 38.3 µM), without a hit: top-dose activation, usual class: activators; alpha7betagal myoblasts, beta-gal FDG fluorescence, 48 h; AID 624291, 2012;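 note: 100% = response of the positive control SU9516; nearly all actives have a fitted effect of over 60% in size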
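Alpha7betagal+/- myoblasts (passage 13) were plated 16-24 hr, then exposed to compounds (1:260 dilution of DMSO stock) for 48 hours at 37C. After MPER lysis, β-galactosidase reporter activity was read as FDG fluorescence (ex 480/em 540) after 30 minutes.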
Mito fusion yeast: qHTS Assay for Small Molecule Inhibitors of Mitochondrial Division or Activators of Mitochondrial Fusion; Potency, µM (series often up to 46.1 µM), without a hit: at the highest dose growth rescue (activation), hits mostly activators; S. cerevisiae fusion-defective mutant growth rescue, CellTiterGlo 48 h; 0.23% of 320,000 active; note: % of control where 0% means no effect; nearly all actives have a fitted effect of over 45% in size
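Yeast fusion mutant, YPEG (non-fermentable carbon), compound, 48 h at 37C non-permissive; CellTiterGlo added, 10 min RT, luminescence read. Rescued growth = division inhibition.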
AT treatment: qHTS Assay for Identifying a Potential Treatment of Ataxia-Telangiectasia; F2112 A-T fibroblasts, KAP-1 phosphorylation AlphaLISA; neocarzinostatin DNA damage 30 min before lysis; Potency, µM (doses to about 57.5 µM), for inactives: top-dose activation, hits mostly activators; 0.19% of 320,000 active; note: % of control where 0% means no effect; nearly all actives have a fitted effect of over 45% in size
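ATM-like activity read as KAP-1 phosphorylation via AlphaLISA donor/acceptor antibody pairs after lysis and 6 hr at 25C. Cells were ATM-null patient fibroblasts (F2112, hTERT), dosed 60 min, then exposed to the DSB inducer NCS for 30 min.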
SW480 rerep: A quantitative high throughput screen for small molecules that induce DNA re-replication in SW480 colon adenocarcinoma cells; SW480 DNA re-replication, Hoechst DNA content imaging, 48 h; Potency, µM (series often up to 46.1 µM), for the others: at the highest dose re-replication activation, actives largely listed as activators; 1.8% of 340,000 active; note: % of control where 0% means no effect; nearly all actives have a fitted effect of over 55% in size
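Image-based read-out: total Hoechst fluorescence of nuclei (405 nm excitation, 500-530 nm emission), with hits raising the fraction of high-intensity nuclei. SW480 colon cells incubated 48 hr with compounds at 37 C.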
MCF10A rereplic: A quantitative high throughput screen for small molecules that induce DNA re-replication in MCF 10a normal breast cells; MCF 10A DNA re-replication, Hoechst nuclear intensity, 48 h; Potency, µM (highest dose often 46.1 µM), without a hit: top-dose activity, positive = re-replication, most hits filed as activators; 2.9% of 350,000 active; note: % of control where 0% means no effect; nearly all actives have a fitted effect of over 50% in size
Active calls of the source: *; ? = inconclusive; . = no result given; [ ] = another dose, or the depositor's remark. A selection: hits, their analogues and other compounds. The true share with any hit is near 4.2%. Calls come from the whole dose curve; as a rule, active = well fitted activation curve with a large enough effect; inconclusive = small, poorly fitted or top-dose-only effect; inactive = no such curve, though single readings can be large or run the other way. Potency is the fitted concentration of half-maximal effect.

SMILES	a7 integrin act	Mito fusion yeast	AT treatment	SW480 rerep	MCF10A rereplic
C=C(C)COc1ccc(-c2[nH]ncc2-c2ccc(Br)cc2)c(O)c1	-38%	-22%	11%	21µM*	9.2µM*
COc1ccc(NC(=O)COc2cc(C)cc(C)c2)cc1S(=O)(=O)N1CCCCC1	-9%	10%	-5%	5.8µM*	21µM*
O=C1OCCN1C(=O)[C@H]1[C@H](c2ccc(Cl)cc2)C(c2ccc(F)cc2)=NN1c1ccc(Br)cc1	11%	.	14%	21µM*	?
CCc1nonc1NC(=O)COc1cc(C)c(Cl)c(C)c1	20%	11µM*	3%	-1%	-5%
CN(C)c1ccc(NC(=O)CSc2nc3ccccc3c(=O)n2C2CCCCC2)cc1	4%	1%	.	1%	?
CCn1c2ccccc2c2nnc(SCC(N)=O)nc21	-14%	4%	5%	-8%	-4%
O=C(NNC(=O)c1ccccc1O)c1ccc(S(=O)(=O)Nc2ccccc2)cc1	-8%	-1%	-5%	11µM*	0%
O=C(O)c1ccc2c(c1)C(=O)N([C@H](Cc1ccc3ccccc3c1)C(=O)O)C2=O	.	1%	-7%	.	.
COc1ccc(N2CCN(S(=O)(=O)c3ccc(Br)s3)CC2)cc1	3%	4.5µM*	13%	-6%	10%
CCCCn1cnc2c(SCc3ccccc3Cl)nc(N)nc21	-20%	.	.	?	16µM*
CSCCC1NC(=O)N(CC(=O)Nc2ccc(Br)cc2Br)C1=O (stereo not given)	28%	-3%	-3%	-24%	3%
Cc1ccccc1NS(=O)(=O)c1cc(C(=O)Nc2cccc(N(C)S(C)(=O)=O)c2)ccc1C	-6%	-1%	-3%	8%	15µM*
O=C(CCc1ccccc1)Nc1ccc(S(=O)(=O)NC2=NCCCCC2)cc1	18%	.	-4%	5%	-9%
Nc1cccc(N2C(=O)c3cccc4c(N)ccc(c34)C2=O)c1	-17%	9%	-6%	-22%	2%
CCOC(=O)N1CCN(c2cc(=O)n(Cc3ccc(F)cc3)c(=O)[nH]2)CC1	3%	0%	0%	21µM*	12µM*
Cc1cc(C)n(CC(=O)N/N=C/c2ccc([N+](=O)[O-])s2)n1	-43%	-1%	0%	21µM*	?
Cc1c(Cl)cccc1NC(=O)CCN1C(=O)NC(C)(C)C1=O	7%	-7%	-1%	8%	-9%
COc1cccc(S(=O)(=O)N(C)C[C@@H]2Oc3cc(Br)ccc3S(=O)(=O)N([C@@H](C)CO)C[C@@H]2C)c1	-25%	.	.	.	.
CC(NC(=O)c1ccc(Cl)cc1)C(=O)NC1=NCCS1 (stereo not given)	7%	3%	-3%	0%	17%
CC(C)CCC(CCNCc1ccccn1)c1ccc(Cl)cc1 (stereo not given)	-6%	-48%	29%	?	?
COc1ccc(C(=O)Oc2c(C)occc2=O)cc1OC	18%	-1%	6%	-2%	0%
CC(=O)c1ccc(NC(=O)c2sc3nc(N4CCOCC4)c4c(c3c2N)CCCC4)cc1	-4%	-1%	8%	?	2.3µM*
CCCCN(C(=O)C1CCCO1)c1c(N)n(CC(C)C)c(=O)[nH]c1=O (stereo not given)	1%	-1%	4%	-3%	3%
CN1CCC(=NNC(=O)c2cc(-c3ccc(Cl)cc3)n[nH]2)CC1	-15%	-1%	-7%	-52%	18µM*
CC(Sc1nnc(CN2CCCC2)n1Cc1ccccc1)C(=O)Nc1ccc(F)cc1Cl (stereo not given)	-5%	.	.	3.7µM*	?
CNC(=O)NC(=O)CSc1cccc(C(F)(F)F)c1	-9%	-2%	-4%	11%	21µM*
COc1cc(/C=N/Nc2nc(N3CCCC3)nc(N3CCCC3)n2)ccc1O	-14%	-4%	0%	-3%	?
Cc1noc(C)c1COc1ccccc1C(=O)NCCc1ccccc1	18%	0%	5%	-8%	5%
CCOC(=O)c1c(C)[nH]c(C(=O)OCC(O)=C(C#N)c2nc3ccccc3[nH]2)c1C	-10%	.	.	?	13µM*
Cc1cc([N+](=O)[O-])ccc1NC(=O)c1cc2ccccc2o1	31%	2%	10%	?	11%
